# According to publication PMC7862700, “An all-to-all approach to the identification of sequence-specific readers for epigenetic DNA modifications on cytosine”:
# Tests used:
# Experiment in all cases: DAPPL (digital affinity profiling via proximity ligation, sequencing); 10 mM Tris-HCl pH 7.5, 50 mM NaCl, 1 mM DTT, 4% glycerol, room temperature, 30 min; GST-TFs on glutathione beads, 16-mer random dsDNA library, 0.1% formaldehyde crosslink after washing; high values mean tight binding
# FLI1 = target: T1, FLI1 (Homo sapiens, UniProt Q01543 1-452); conditions: protein: recombinant; tags: N-terminal GST; dsDNA, one strand shown
# T1 sequence: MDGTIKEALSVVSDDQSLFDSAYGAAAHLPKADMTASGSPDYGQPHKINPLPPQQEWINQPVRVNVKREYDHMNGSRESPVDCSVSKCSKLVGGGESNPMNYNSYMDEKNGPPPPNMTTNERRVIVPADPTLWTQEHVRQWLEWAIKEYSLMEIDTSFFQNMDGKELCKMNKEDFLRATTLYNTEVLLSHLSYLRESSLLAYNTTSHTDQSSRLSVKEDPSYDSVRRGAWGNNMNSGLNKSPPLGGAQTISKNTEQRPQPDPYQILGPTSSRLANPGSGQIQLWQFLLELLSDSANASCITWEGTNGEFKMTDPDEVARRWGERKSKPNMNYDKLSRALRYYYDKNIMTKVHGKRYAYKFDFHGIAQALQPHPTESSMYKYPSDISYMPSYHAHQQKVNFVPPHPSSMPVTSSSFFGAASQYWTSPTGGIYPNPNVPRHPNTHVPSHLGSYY
# How it was run: (§1)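 Binding signal is given per hexamer as its read frequency for a factor divided by its frequency in the tag-only sample. GST-fused human transcription factors were expressed in yeast, captured on glutathione beads, barcoded with DNA and pooled with that sample, then incubated with 200 nmole of a 16-mer random double-stranded DNA library in Tris/NaCl/DTT/glycerol buffer for 30 min at room temperature. The pools were then washed, crosslinked, proximity-ligated, amplified by PCR and sequenced on an Illumina NextSeq500.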
# ELK1 = target: T2, ELK1 (Homo sapiens, UniProt P19419 1-428); conditions: protein: recombinant; tags: N-terminal GST; dsDNA, one strand shown
# T2 sequence: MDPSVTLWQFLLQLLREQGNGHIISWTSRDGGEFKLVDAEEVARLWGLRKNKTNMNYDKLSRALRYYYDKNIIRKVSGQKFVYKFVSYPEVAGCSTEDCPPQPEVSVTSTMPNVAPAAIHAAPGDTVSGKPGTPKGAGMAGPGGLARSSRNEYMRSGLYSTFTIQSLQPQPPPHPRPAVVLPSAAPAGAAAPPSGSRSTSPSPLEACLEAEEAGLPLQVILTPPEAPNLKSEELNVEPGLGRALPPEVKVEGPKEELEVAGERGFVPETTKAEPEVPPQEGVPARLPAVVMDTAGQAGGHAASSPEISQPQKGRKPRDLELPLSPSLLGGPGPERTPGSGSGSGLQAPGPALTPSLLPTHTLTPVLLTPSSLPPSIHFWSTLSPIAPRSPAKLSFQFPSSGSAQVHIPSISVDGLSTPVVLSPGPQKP
# How it was run: as §1
# GABPA = target: T3, GABPA (Homo sapiens, UniProt Q06546 1-454); conditions: protein: recombinant; tags: N-terminal GST; dsDNA, one strand shown
# T3 sequence: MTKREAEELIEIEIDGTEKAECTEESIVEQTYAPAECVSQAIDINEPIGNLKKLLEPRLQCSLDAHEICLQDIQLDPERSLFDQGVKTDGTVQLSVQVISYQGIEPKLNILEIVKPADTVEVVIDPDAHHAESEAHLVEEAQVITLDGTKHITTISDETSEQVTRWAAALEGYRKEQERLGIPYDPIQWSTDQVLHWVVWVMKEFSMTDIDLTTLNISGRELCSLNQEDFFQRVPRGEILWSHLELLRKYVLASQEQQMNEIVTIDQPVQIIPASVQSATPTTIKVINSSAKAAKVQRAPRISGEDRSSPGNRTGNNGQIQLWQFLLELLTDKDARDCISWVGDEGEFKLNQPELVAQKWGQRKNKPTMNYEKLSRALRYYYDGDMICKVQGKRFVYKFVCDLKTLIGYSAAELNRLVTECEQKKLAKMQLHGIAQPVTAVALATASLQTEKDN
# How it was run: as §1
# ERG = target: T4, ERG (Homo sapiens, UniProt P11308 1-479); conditions: protein: recombinant; tags: N-terminal GST; dsDNA, one strand shown
# T4 sequence: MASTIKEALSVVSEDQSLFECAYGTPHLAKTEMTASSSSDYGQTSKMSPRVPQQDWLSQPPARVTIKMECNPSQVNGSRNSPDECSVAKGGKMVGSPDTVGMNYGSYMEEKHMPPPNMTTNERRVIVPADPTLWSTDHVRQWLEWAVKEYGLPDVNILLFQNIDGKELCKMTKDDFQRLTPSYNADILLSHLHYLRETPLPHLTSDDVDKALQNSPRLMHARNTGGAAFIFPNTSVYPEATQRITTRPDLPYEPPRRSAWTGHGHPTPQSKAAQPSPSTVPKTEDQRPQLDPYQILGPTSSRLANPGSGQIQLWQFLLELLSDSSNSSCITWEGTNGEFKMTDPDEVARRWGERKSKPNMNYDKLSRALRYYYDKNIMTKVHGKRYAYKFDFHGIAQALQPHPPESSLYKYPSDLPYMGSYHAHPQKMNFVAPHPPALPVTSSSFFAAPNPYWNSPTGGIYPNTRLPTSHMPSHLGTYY
# How it was run: as §1
# ELF1 = ELF1 (Homo sapiens, UniProt P32519 1-619); conditions: protein: recombinant; tags: N-terminal GST; dsDNA, one strand shown
# How it was run: as §1
# EHF = target: T5, EHF (Homo sapiens, UniProt Q9NZC4 1-300); conditions: protein: recombinant; tags: N-terminal GST; dsDNA, one strand shown
# T5 sequence: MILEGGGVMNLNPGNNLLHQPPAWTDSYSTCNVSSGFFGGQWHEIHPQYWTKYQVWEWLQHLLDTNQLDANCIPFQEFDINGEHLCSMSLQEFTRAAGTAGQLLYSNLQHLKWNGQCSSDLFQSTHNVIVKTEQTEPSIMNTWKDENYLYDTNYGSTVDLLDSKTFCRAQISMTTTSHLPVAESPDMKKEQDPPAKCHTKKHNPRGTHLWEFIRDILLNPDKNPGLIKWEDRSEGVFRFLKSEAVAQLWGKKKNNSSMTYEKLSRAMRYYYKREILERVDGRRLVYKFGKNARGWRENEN
# How it was run: as §1
# SPI1 = SPI1 (Homo sapiens, UniProt P17947 1-270); conditions: protein: recombinant; tags: N-terminal GST; dsDNA, one strand shown
# How it was run: as §1
# SPIB = SPIB (Homo sapiens, UniProt Q01892 1-262); conditions: protein: recombinant; tags: N-terminal GST; dsDNA, one strand shown
# How it was run: as §1
# ELK3 = target: T6, ELK3 (Homo sapiens, UniProt P41970 1-407); conditions: protein: recombinant; tags: N-terminal GST; dsDNA, one strand shown
# T6 sequence: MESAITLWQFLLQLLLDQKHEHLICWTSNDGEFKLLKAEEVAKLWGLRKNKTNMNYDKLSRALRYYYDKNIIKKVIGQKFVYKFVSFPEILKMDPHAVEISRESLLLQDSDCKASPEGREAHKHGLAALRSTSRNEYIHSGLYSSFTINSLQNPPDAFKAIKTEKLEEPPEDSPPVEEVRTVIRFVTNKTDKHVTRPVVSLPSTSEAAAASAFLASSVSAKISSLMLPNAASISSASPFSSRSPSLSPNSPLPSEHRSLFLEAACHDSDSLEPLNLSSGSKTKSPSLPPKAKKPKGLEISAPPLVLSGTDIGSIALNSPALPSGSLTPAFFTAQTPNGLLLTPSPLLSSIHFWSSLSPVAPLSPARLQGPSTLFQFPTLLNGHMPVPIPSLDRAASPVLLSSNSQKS
# How it was run: as §1
# FEV = target: T7, FEV (Homo sapiens, UniProt Q99581 1-238); conditions: protein: recombinant; tags: N-terminal GST; dsDNA, one strand shown
# T7 sequence: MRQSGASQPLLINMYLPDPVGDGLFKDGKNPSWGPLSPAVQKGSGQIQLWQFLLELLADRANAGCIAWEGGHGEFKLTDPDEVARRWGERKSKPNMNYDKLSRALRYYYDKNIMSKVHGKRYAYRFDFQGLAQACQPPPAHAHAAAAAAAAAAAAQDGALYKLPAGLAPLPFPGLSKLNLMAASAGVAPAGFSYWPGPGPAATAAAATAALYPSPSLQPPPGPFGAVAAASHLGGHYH
# How it was run: as §1
# ETV5 = ETV5 (Homo sapiens, UniProt P41161 1-510); conditions: protein: recombinant; tags: N-terminal GST; dsDNA, one strand shown
# How it was run: as §1
# HSF1 = HSF1 (Homo sapiens, UniProt Q00613 1-529); conditions: protein: recombinant; tags: N-terminal GST; chain copies: 3; dsDNA, one strand shown
# How it was run: as §1
# SPIC = target: T8, SPIC (Homo sapiens, UniProt Q8N5J4 1-248); conditions: protein: recombinant; tags: N-terminal GST; dsDNA, one strand shown
# T8 sequence: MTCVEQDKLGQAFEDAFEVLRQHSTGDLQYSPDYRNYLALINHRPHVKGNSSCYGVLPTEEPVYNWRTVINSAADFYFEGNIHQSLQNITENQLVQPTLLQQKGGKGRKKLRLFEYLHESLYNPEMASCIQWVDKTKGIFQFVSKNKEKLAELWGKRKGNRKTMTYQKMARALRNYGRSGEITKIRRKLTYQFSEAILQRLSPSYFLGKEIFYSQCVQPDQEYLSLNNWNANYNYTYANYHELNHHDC
# How it was run: as §1
# ELF4 = ELF4 (Homo sapiens, UniProt Q99607 1-663); conditions: protein: recombinant; tags: N-terminal GST; dsDNA, one strand shown
# How it was run: as §1
# ETV2 = target: T9, ETV2 (Homo sapiens, UniProt O00321 1-342); conditions: protein: recombinant; tags: N-terminal GST; dsDNA, one strand shown
# T9 sequence: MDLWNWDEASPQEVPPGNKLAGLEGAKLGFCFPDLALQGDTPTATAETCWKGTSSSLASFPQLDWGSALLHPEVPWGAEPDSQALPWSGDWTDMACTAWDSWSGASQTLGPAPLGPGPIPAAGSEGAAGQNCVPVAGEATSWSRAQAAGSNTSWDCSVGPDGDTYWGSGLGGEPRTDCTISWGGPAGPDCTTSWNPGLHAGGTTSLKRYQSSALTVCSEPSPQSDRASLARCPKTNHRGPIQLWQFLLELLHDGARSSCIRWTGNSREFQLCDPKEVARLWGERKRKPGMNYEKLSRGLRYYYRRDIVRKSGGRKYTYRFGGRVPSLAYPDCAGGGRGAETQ
# How it was run: as §1
# ELF3 = target: T10, ELF3 (Homo sapiens, UniProt P78545 1-371); conditions: protein: recombinant; tags: N-terminal GST; dsDNA, one strand shown
# T10 sequence: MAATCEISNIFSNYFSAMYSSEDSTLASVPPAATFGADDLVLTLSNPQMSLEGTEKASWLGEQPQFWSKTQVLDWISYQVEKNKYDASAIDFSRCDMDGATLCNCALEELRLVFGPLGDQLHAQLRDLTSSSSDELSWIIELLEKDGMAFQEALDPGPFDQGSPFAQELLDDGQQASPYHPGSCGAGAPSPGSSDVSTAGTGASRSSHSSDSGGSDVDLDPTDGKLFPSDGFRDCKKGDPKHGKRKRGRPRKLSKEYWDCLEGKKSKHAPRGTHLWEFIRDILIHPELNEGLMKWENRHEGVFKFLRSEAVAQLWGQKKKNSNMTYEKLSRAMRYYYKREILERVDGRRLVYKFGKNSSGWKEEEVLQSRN
# How it was run: as §1
# ETV1 = ETV1 (Homo sapiens, UniProt P50549 1-477); conditions: protein: recombinant; tags: N-terminal GST; dsDNA, one strand shown
# How it was run: as §1
# ELF1, sequence (P32519 whole entry): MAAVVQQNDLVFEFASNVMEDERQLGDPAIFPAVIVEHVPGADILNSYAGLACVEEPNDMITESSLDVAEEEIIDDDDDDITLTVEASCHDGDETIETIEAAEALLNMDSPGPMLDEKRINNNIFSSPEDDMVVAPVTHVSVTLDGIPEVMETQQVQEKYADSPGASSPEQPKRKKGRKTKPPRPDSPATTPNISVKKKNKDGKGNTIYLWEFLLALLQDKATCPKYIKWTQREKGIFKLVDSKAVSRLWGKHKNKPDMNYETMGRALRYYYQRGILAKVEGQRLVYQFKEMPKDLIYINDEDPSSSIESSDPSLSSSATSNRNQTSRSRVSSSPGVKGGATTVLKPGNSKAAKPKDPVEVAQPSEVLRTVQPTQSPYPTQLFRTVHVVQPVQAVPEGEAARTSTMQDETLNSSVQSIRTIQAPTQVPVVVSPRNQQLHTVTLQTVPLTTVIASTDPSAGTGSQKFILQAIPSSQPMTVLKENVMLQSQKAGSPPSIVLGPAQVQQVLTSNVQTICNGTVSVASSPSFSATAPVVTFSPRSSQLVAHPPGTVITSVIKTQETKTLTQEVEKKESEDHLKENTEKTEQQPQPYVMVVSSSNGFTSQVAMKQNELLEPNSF
# SPIB, sequence (Q01892 whole entry): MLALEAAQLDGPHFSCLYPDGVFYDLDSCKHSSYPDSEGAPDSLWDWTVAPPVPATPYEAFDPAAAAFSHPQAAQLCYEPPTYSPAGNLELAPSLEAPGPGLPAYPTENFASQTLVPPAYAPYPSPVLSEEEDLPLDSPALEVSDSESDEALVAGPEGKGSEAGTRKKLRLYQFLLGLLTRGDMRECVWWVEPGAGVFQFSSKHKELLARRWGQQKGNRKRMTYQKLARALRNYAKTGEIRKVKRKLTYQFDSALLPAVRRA
# HSF1, sequence (Q00613 whole entry): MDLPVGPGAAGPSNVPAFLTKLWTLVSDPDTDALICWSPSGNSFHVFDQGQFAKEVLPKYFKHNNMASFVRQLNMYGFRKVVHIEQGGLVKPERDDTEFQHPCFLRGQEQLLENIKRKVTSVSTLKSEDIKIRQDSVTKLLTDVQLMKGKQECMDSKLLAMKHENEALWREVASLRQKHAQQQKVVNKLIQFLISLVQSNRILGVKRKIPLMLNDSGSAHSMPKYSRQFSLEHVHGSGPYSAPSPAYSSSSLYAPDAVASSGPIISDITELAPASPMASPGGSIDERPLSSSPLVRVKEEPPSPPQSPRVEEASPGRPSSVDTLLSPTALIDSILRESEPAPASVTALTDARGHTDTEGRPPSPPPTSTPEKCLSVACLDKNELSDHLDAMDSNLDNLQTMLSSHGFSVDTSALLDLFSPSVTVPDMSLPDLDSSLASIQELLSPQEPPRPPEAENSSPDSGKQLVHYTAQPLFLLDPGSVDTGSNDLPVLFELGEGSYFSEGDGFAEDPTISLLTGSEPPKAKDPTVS
# ETV1, sequence (P50549 whole entry): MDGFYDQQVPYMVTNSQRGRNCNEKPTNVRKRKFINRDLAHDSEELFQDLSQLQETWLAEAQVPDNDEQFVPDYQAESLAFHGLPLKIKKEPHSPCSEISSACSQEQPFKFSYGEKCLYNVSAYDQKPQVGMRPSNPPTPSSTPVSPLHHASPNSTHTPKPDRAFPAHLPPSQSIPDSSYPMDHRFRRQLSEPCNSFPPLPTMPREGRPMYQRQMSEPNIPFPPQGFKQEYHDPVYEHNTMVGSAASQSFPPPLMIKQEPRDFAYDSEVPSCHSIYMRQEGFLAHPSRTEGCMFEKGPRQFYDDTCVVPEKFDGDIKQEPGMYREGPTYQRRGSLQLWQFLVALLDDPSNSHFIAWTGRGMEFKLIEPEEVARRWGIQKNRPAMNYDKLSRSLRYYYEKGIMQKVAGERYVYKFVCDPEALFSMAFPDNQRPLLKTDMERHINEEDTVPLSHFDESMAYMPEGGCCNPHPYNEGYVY
# ETV5, sequence (P41161 whole entry): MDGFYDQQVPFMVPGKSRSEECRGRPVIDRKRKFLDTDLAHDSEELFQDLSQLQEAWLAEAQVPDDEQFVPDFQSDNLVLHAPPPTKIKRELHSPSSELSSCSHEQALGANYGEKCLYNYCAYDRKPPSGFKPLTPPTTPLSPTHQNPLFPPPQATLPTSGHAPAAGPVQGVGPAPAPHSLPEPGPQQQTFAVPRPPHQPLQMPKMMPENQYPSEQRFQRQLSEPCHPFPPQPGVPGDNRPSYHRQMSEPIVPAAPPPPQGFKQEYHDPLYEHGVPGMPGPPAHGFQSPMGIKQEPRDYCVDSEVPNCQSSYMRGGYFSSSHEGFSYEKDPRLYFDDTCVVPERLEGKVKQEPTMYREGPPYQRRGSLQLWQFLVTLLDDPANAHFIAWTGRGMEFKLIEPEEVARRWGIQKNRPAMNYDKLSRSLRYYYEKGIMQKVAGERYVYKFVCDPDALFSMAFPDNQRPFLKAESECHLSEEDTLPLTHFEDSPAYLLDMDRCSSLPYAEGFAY
# ELF4, sequence (Q99607 whole entry): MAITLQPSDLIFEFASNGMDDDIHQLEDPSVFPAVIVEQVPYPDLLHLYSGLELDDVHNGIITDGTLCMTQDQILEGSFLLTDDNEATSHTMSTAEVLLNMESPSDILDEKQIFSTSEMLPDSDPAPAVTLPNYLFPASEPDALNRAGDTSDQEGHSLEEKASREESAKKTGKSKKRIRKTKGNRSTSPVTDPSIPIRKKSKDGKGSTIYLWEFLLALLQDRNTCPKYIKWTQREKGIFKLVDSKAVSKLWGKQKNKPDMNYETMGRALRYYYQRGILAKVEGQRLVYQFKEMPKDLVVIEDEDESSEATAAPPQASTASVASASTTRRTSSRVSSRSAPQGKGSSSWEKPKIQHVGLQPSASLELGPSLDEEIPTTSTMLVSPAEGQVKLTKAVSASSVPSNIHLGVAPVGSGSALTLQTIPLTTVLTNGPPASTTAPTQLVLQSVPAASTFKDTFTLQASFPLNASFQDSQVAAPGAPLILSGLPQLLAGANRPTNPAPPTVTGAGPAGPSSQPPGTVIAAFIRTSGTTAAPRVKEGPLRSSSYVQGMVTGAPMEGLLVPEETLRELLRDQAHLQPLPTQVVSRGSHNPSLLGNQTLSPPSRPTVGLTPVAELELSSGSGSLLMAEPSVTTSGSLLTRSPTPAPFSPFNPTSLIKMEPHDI
sequence,measurement,setting,value
CTATGA,binding signal,FLI1,"1.03 fold enrichment (6-mer frequency, TF over GST control)"
same,binding signal,ELK1,"1.13 fold enrichment (6-mer frequency, TF over GST control)"
same,binding signal,GABPA,"1.18 fold enrichment (6-mer frequency, TF over GST control)"
same,binding signal,ERG,"1.06 fold enrichment (6-mer frequency, TF over GST control)"
same,binding signal,ELF1,"1.16 fold enrichment (6-mer frequency, TF over GST control)"
same,binding signal,EHF,"1.14 fold enrichment (6-mer frequency, TF over GST control)"
same,binding signal,SPI1,"1.03 fold enrichment (6-mer frequency, TF over GST control)"
same,binding signal,SPIB,"1.13 fold enrichment (6-mer frequency, TF over GST control)"
same,binding signal,ELK3,"1.01 fold enrichment (6-mer frequency, TF over GST control)"
same,binding signal,FEV,"1.08 fold enrichment (6-mer frequency, TF over GST control)"
same,binding signal,ETV5,"1.07 fold enrichment (6-mer frequency, TF over GST control)"
same,binding signal,HSF1,"1.04 fold enrichment (6-mer frequency, TF over GST control)"
same,binding signal,SPIC,"1.17 fold enrichment (6-mer frequency, TF over GST control)"
same,binding signal,ELF4,"1.1 fold enrichment (6-mer frequency, TF over GST control)"
same,binding signal,ETV2,"1.19 fold enrichment (6-mer frequency, TF over GST control)"
same,binding signal,ELF3,"1.15 fold enrichment (6-mer frequency, TF over GST control)"
same,binding signal,ETV1,"1.02 fold enrichment (6-mer frequency, TF over GST control)"
